Measured values published in PubChem BioAssay (EPA / NIEHS).
Active and inactive are the calls of the source. How the source made its calls: active means hit-call score of the fitted dose curve at least 0.9, where 1 is the maximum; inactive means score below 0.9.

Assays:
Details in all cases: mRNA level, 48 h; actives raise or lower the signal
[1] = read-out: Peroxisomal acyl-coenzyme A oxidase 1 (ACOX1) gene, ACOX1 (gene 51); experiment: LTEA_HepaRG_ACOX1: Life Technologies and Expression Analysis (LTEA) Assay for Peroxisomal acyl-coenzyme A oxidase 1 (ACOX1) gene using HepaRG (AID 2283467)
Summary of the method: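 Differentiated human HepaRG cells were exposed in duplicate for 48 h in serum-free induction medium to eight half-log concentrations up to 100 uM in 0.5% DMSO. ACOX1 mRNA was then quantified by TaqMan qRT-PCR, normalized to ACTB, GAPDH and POLR2A.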

[2] = read-out: Alkaline Phosphatase, Placental (ALPP) gene, ALPP (gene 250); experiment: LTEA_HepaRG_ALPP: Life Technologies and Expression Analysis (LTEA) Assay for Alkaline Phosphatase, Placental (ALPP) gene using HepaRG (AID 2283468)
Summary of the method: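 HepaRG cells plated 48 h, then exposed in duplicate for 48 h in serum-free induction medium to 8-point half-log series from 100 uM in 0.5% DMSO. ALPP mRNA by TaqMan qRT-PCR, normalized to ACTB/GAPDH/POLR2A; bidirectional fit versus DMSO.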

[3] = read-out: Bcl-2 (BAD) gene, BAD (gene 572); experiment: LTEA_HepaRG_BAD: Life Technologies and Expression Analysis (LTEA) Assay for Bcl-2 (BAD) gene using HepaRG (AID 2283469)
Summary of the method: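 Differentiated human HepaRG cells in serum-free induction medium were exposed in duplicate for 48 h to eight concentrations (top 100 uM, half-log steps, 0.5% DMSO). BAD mRNA was quantified by qRT-PCR normalised to ACTB, GAPDH and POLR2A, with bidirectional fitting versus DMSO.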

[4] = read-out: Bcl-2 (BAX) gene, BAX (gene 581); experiment: LTEA_HepaRG_BAX: Life Technologies and Expression Analysis (LTEA) Assay for Bcl-2 (BAX) gene using HepaRG (AID 2283470)
Summary of the method: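 Differentiated HepaRG cells exposed 48 h in serum-free induction medium, eight half-log concentrations from 100 uM, in duplicate, 0.5% DMSO vehicle. BAX mRNA by TaqMan qRT-PCR, normalised to ACTB, GAPDH and POLR2A.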

[5] = read-out: adenosine kinase (ADK) gene, ADK (gene 132); experiment: LTEA_HepaRG_ADK: Life Technologies and Expression Analysis (LTEA) Assay for adenosine kinase (ADK) gene using HepaRG (AID 2283471)
Summary of the method: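 Following 48 h exposure of HepaRG cells in 0.5% DMSO (top concentration 100 uM, duplicate wells), ADK mRNA induction or suppression was measured by qRT-PCR, normalised to ACTB/GAPDH/POLR2A, and fitted bidirectionally relative to vehicle.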

[6] = read-out: Alpha-fetoprotein (AFP) gene, AFP (gene 174); experiment: LTEA_HepaRG_AFP: Life Technologies and Expression Analysis (LTEA) Assay for Alpha-fetoprotein (AFP) gene using HepaRG (AID 2283472)
Summary of the method: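 Differentiated human HepaRG cells exposed 48 h in serum-free induction medium, 8-point half-log series from 100 uM in 0.5% DMSO, duplicate. AFP mRNA by qRT-PCR, normalized to ACTB, GAPDH, POLR2A; bidirectional fit vs DMSO.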

BCL2L11 (gene 10018) = experiment: LTEA_HepaRG_BCL2L11: Life Technologies and Expression Analysis (LTEA) Assay for Bcl-2 (BCL2L11) gene using HepaRG (AID 2283473)
Summary of the method: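 Differentiated human HepaRG cells were exposed 48 h in serum-free induction medium to eight half-log concentrations up to 100 uM in 0.5% DMSO, in duplicate. BCL2L11 mRNA was quantified by TaqMan qRT-PCR, normalized to ACTB, GAPDH and POLR2A; induction or repression fitted versus DMSO.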

[7] = read-out: Apolipoprotein A-V (APOA5) gene, APOA5 (gene 116519); experiment: LTEA_HepaRG_APOA5: Life Technologies and Expression Analysis (LTEA) Assay for Apolipoprotein A-V (APOA5) gene using HepaRG (AID 2283474)
Summary of the method: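 Differentiated HepaRG cells in serum-free induction medium, exposed 48 h in duplicate to eight half-log concentrations topping at 100 uM (0.5% DMSO). APOA5 mRNA by Fluidigm TaqMan qRT-PCR, normalized to ACTB, GAPDH and POLR2A; bidirectional fit versus DMSO.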

[8] = read-out: Apoptosis regulator Bcl-2 (Homo sapiens) (UniProt P10415); experiment: LTEA_HepaRG_BCL2: Life Technologies and Expression Analysis (LTEA) Assay for Bcl-2 gene using HepaRG (AID 2283475)
Summary of the method: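 Differentiated human HepaRG cells in serum-free induction medium exposed 48 h, in duplicate, to 8-point half-log series from 100 uM in 0.5% DMSO. BCL2 mRNA by qRT-PCR (TaqMan/Fluidigm), normalized to ACTB, GAPDH, POLR2A; bidirectional fit against DMSO.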

[9] = read-out: Bcl-2 (BID) gene, BID (gene 637); experiment: LTEA_HepaRG_BID: Life Technologies and Expression Analysis (LTEA) Assay for Bcl-2 (BID) gene using HepaRG (AID 2283476)
Summary of the method: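 Gene expression by qRT-PCR in HepaRG cells after 48 h exposure, duplicate wells, eight half-log concentrations topping at 100 uM in 0.5% DMSO. Normalized to ACTB, GAPDH, POLR2A; bidirectional fitting relative to DMSO.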

Caspase-3 (Homo sapiens) = Caspase-3 (Homo sapiens) (UniProt P42574); experiment: LTEA_HepaRG_CASP3: Life Technologies and Expression Analysis (LTEA) Assay for cysteine-aspartic acid protease (CASP3) using HepaRG (AID 2283477)
Summary of the method: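 Differentiated HepaRG cells, plated 48 h, were treated in duplicate in serum-free induction medium for 48 h with eight half-log concentrations up to 100 uM in 0.5% DMSO. CASP3 mRNA measured by qRT-PCR, normalized to ACTB, GAPDH, POLR2A.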

[10] = read-out: Cytochrome P450 (CYP24A1), CYP24A1 (gene 1591); experiment: LTEA_HepaRG_CYP24A1: Life Technologies and Expression Analysis (LTEA) Assay for Cytochrome P450 (CYP24A1) using HepaRG (AID 2283478)
Summary of the method: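 HepaRG cells plated 48 h, then exposed in duplicate in serum-free induction medium for 48 h to 8-point half-log series from 100 uM in 0.5% DMSO. CYP24A1 mRNA by Fluidigm qRT-PCR, normalized to ACTB, GAPDH, POLR2A; bidirectional fit versus DMSO.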

[11] = read-out: Cytochrome P450 (CYP1A2), CYP1A2 (gene 1544); experiment: LTEA_HepaRG_CYP1A2: Life Technologies and Expression Analysis (LTEA) Assay for Cytochrome P450 (CYP1A2) using HepaRG (AID 2283479)
Summary of the method: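 Differentiated human HepaRG cells in serum-free induction medium exposed 48 hours in duplicate to 8 half-log concentrations from 100 uM, 0.5% DMSO. CYP1A2 mRNA quantified by qRT-PCR, normalized to ACTB, GAPDH and POLR2A; bidirectional fitting versus DMSO.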

[12] = read-out: cysteine-aspartic acid protease (CASP8), CASP8 (gene 841); experiment: LTEA_HepaRG_CASP8: Life Technologies and Expression Analysis (LTEA) Assay for cysteine-aspartic acid protease (CASP8) using HepaRG (AID 2283480)
Summary of the method: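 Differentiated human HepaRG cells, plated 48 h then switched to serum-free induction medium, were exposed in duplicate for 48 h to 8 half-log concentrations up to 100 uM in 0.5% DMSO. CASP8 mRNA was quantified by qRT-PCR, normalized to ACTB/GAPDH/POLR2A.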

[13] = read-out: Cytochrome P450 (CYP2B6), CYP2B6 (gene 1555); experiment: LTEA_HepaRG_CYP2B6: Life Technologies and Expression Analysis (LTEA) Assay for Cytochrome P450 (CYP2B6) using HepaRG (AID 2283481)
Summary of the method: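 Differentiated human HepaRG cells in serum-free induction medium, dosed in duplicate for 48 h over 8 half-log concentrations topping at 100 uM (0.5% DMSO). CYP2B6 mRNA measured by TaqMan qRT-PCR, normalized to ACTB, GAPDH, POLR2A; bidirectional fit versus DMSO.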

[14] = read-out: Cytochrome P450 2C19 (Homo sapiens) (UniProt P33261); experiment: LTEA_HepaRG_CYP2C19: Life Technologies and Expression Analysis (LTEA) Assay for CYP2C19 using HepaRG (AID 2283482)
Summary of the method: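 Differentiated HepaRG cells in serum-free induction medium exposed 48 h in duplicate, 8 concentrations from 100 uM by half-log steps in 0.5% DMSO. CYP2C19 mRNA measured by TaqMan qRT-PCR, normalized to ACTB, GAPDH, POLR2A. Bidirectional fit versus DMSO.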

CYP2C8 (gene 1558) = experiment: LTEA_HepaRG_CYP2C8: Life Technologies and Expression Analysis (LTEA) Assay for CYP2C8 using HepaRG (AID 2283483)
Summary of the method: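 Differentiated human HepaRG cells were exposed for 48 h in serum-free induction medium to eight half-log concentrations up to 100 uM in 0.5% DMSO, in duplicate. CYP2C8 mRNA was measured by TaqMan qRT-PCR, normalized to ACTB, GAPDH and POLR2A, and fitted bidirectionally against DMSO.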

CYP2C9 (gene 1559) = experiment: LTEA_HepaRG_CYP2C9: Life Technologies and Expression Analysis (LTEA) Assay for CYP2C9 using HepaRG (AID 2283484)
Summary of the method: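 Differentiated human HepaRG cells were exposed 48 h in serum-free induction medium to eight half-log concentrations up to 100 uM in 0.5% DMSO. CYP2C9 mRNA was measured by qRT-PCR, normalized to ACTB, GAPDH and POLR2A, and fitted bidirectionally against DMSO.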

CYP4A11 (gene 1579) = experiment: LTEA_HepaRG_CYP4A11: Life Technologies and Expression Analysis (LTEA) Assay for CYP4A11 using HepaRG (AID 2283486)
Summary of the method: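 Differentiated HepaRG cells, 48 h after plating, exposed in duplicate for 48 h to 8 half-log concentrations up to 100 uM in 0.5% DMSO in serum-free induction medium. CYP4A11 mRNA measured by TaqMan qRT-PCR, normalized to ACTB, GAPDH and POLR2A.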

CYP2E1 (gene 1571) = experiment: LTEA_HepaRG_CYP2E1: Life Technologies and Expression Analysis (LTEA) Assay for CYP2E1 using HepaRG (AID 2283485)
Summary of the method: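 HepaRG cells, plated 48 h, then exposed 48 h in serum-free induction medium to eight half-log concentrations from 100 uM in 0.5% DMSO, duplicate. CYP2E1 mRNA by qRT-PCR, normalized to ACTB/GAPDH/POLR2A; bidirectional fit versus DMSO.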

Measured: AC50

Sequence of Apoptosis regulator Bcl-2 (Homo sapiens) (P10415 whole entry, looked up): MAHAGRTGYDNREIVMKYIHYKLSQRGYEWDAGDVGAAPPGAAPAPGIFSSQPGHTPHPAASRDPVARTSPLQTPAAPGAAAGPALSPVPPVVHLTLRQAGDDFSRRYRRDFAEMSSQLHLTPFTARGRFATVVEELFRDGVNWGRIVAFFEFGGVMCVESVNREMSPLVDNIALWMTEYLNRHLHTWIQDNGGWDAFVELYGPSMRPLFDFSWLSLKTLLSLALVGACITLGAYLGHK
Sequence of Caspase-3 (Homo sapiens) (P42574 whole entry, looked up): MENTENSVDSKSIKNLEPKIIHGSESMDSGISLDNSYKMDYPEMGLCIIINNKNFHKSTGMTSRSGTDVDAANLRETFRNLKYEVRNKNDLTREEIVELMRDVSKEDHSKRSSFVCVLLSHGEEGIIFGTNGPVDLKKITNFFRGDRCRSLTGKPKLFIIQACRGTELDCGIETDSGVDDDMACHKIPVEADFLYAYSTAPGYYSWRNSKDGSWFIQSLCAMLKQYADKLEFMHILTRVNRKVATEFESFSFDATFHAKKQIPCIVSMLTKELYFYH
Sequence of Cytochrome P450 2C19 (Homo sapiens) (P33261 whole entry, looked up): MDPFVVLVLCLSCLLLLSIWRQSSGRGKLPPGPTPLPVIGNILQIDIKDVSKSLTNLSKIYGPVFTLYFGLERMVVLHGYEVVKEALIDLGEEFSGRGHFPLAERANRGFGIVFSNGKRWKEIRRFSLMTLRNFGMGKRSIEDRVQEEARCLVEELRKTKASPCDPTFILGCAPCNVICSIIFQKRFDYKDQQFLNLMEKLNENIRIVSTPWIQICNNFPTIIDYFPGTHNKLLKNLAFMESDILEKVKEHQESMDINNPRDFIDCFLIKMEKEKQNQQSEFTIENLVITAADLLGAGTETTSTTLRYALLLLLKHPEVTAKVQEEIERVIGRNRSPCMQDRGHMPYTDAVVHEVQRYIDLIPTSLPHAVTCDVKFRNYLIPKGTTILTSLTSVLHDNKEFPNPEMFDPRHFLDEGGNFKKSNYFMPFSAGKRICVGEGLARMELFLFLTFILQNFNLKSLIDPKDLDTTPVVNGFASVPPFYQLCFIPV

C[C@]12CCC(=O)C=C1CC[C@@H]1[C@@H]2CC[C@]2(C)C(=O)CC[C@@H]12
active: [2] 29.8 µM | [6] 50 µM | [7] 50 µM | [9] 50 µM | [11] 50 µM | [14] 10.4 µM | CYP4A11 (gene 1579) 85.7 µM
not listed: CYP2E1 (gene 1571)
inactive: all other assays above

ClC1=C(Cl)[C@]2(Cl)[C@@H]3[C@@H](Cl)[C@H]4O[C@H]4[C@@H]3C1(Cl)C2(Cl)Cl
active: [6] 21.9 µM | [13] 0.526 µM | [14] 1.21 µM | CYP2E1 (gene 1571) 25.5 µM | CYP4A11 (gene 1579) 31.1 µM
inactive: all other assays above

ClC1=C(Cl)[C@]2(Cl)[C@@H]3[C@@H]4C[C@@H]([C@H]5O[C@@H]45)[C@@H]3[C@@]1(Cl)C2(Cl)Cl
active: [1] 0.0311 µM | [5] 0.0386 µM | [6] 0.0145 µM | [8] 50 µM | Caspase-3 (Homo sapiens) 0.0261 µM | [13] 1.58 µM | CYP2E1 (gene 1571) 22.4 µM | CYP4A11 (gene 1579) 31.5 µM
not listed: [14] | CYP2C8 (gene 1558)
inactive: all other assays above
